# In the supplement of paper PMC8728848:
# Shown is part of a subset that was picked to be rich in the strongest signals.
# Experiments:
# Assay in all cases: glycan array binding signal (z-score within array); higher = stronger binding
# Conditions in all cases: glycan notation: IUPAC condensed, linker removed
# [1] = target: Fuc(a1-2)Gal(b1-3)GalNAc(a1-3)[Fuc(a1-2)]Gal(b1-4)Glc
# In short: (§1)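 Arrays were curated from the Consortium for Functional Glycomics database, 3228 in total, and kept only where the protein sequence was available. Binding is expressed as a within-array Z-score. This score was averaged across arrays of the same protein sequence at different concentrations or buffers and across linkers, and negative values can be read as non-binding.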
# [2] = target: Fuc(a1-2)Gal(b1-4)[Fuc(a1-3)]GlcNAc
# In short: as §1
# [3] = target: Fuc(a1-2)[Gal(a1-3)]Gal(b1-3)GalNAc
# In short: as §1
# [4] = target: Fuc(a1-2)[Gal(a1-3)]Gal(b1-3)GlcNAc(b1-2)Man(a1-3)[Fuc(a1-2)[Gal(a1-3)]Gal(b1-3)GlcNAc(b1-2)Man(a1-6)]Man(b1-4)GlcNAc(b1-4)GlcNAc
# In short: as §1
# [5] = target: Fuc(a1-2)[Gal(a1-3)]Gal(b1-3)GlcNAc(b1-2)Man(a1-3)[Fuc(a1-2)[Gal(a1-3)]Gal(b1-3)GlcNAc(b1-2)Man(a1-6)]Man(b1-4)GlcNAc(b1-4)[Fuc(a1-6)]GlcNAc
# In short: as §1
# [6] = target: Fuc(a1-2)[Gal(a1-3)]Gal(b1-4)GlcNAc(b1-2)Man(a1-3)[Fuc(a1-2)[Gal(a1-3)]Gal(b1-4)GlcNAc(b1-2)Man(a1-6)]Man(b1-4)GlcNAc(b1-4)GlcNAc
# In short: as §1
# [7] = target: Fuc(a1-2)[GalNAc(b1-3)]Gal
# In short: as §1
# [8] = target: Fuc(a1-3)[Gal(b1-4)]GlcNAc(b1-3)GalNAc
# In short: as §1
# [9] = target: Fuc(a1-3)[Gal(b1-4)]GlcNAc(b1-6)[Gal(b1-3)GlcNAc(b1-3)]Gal(b1-4)Glc
# In short: as §1
# [10] = target: Gal(a1-2)Gal
# In short: as §1
# [11] = target: Gal(a1-3)Fuc(a1-2)Gal(b1-4)GlcNAc(b1-3)[Gal(a1-3)Fuc(a1-2)Gal(b1-4)GlcNAc(b1-6)]GalNAc
# In short: as §1
# [12] = target: Gal(a1-3)Gal(b1-3)GlcNAc(b1-2)Man
# In short: as §1
# [13] = target: Gal(a1-3)Gal(b1-4)GlcNAc
# In short: as §1
# [14] = target: Gal(a1-3)Gal(b1-4)GlcNAc(b1-2)Man(a1-3)[Gal(a1-3)Gal(b1-4)GlcNAc(b1-2)Man(a1-6)]Man(b1-4)GlcNAc(b1-4)GlcNAc
# In short: as §1
# [15] = target: Gal(a1-3)Gal(b1-4)[Fuc(a1-3)]GlcNAc
# In short: as §1
# [16] = target: Gal(a1-3)[Gal(a1-4)]Gal(b1-4)GlcNAc
# In short: as §1
# [17] = target: Gal(a1-4)Gal(b1-3)GlcNAc(b1-2)Man(a1-3)[Gal(a1-4)Gal(b1-3)GlcNAc(b1-2)Man(a1-6)]Man(b1-4)GlcNAc(b1-4)GlcNAc
# In short: as §1
# [18] = target: Gal(a1-4)Gal(b1-4)GlcNAc(b1-2)Man(a1-3)[Gal(a1-4)Gal(b1-4)GlcNAc(b1-2)Man(a1-6)]Man(b1-4)GlcNAc(b1-4)GlcNAc
# In short: as §1
# [19] = target: Gal(a1-4)GlcNAc
# In short: as §1
# [20] = target: Gal(b1-3)GalNAc(a1-3)[Fuc(a1-2)]Gal(b1-4)GlcNAc
# In short: as §1
# [21] = target: Gal(b1-3)GlcNAc(a1-6)Gal(b1-4)GlcNAc
# In short: as §1
# [22] = target: Gal(b1-3)GlcNAc(b1-2)Man
# In short: as §1
# [23] = target: Gal(b1-3)GlcNAc(b1-2)[Gal(b1-3)GlcNAc(b1-6)]Man(a1-6)[Gal(b1-3)GlcNAc(b1-2)Man(a1-3)]Man(b1-4)GlcNAc(b1-4)GlcNAc
# In short: as §1
# [24] = target: Gal(b1-3)GlcNAc(b1-3)Gal(b1-4)GlcNAc
# In short: as §1
# [25] = target: Gal(b1-3)GlcNAc(b1-3)Gal(b1-4)GlcNAc(b1-6)[Gal(b1-3)GlcNAc(b1-3)]Gal(b1-4)Glc
# In short: as §1
# [26] = target: Gal(b1-3)GlcNAc(b1-3)Gal(b1-4)[Fuc(a1-3)]GlcNAc
# In short: as §1
# [27] = target: Gal(b1-4)GlcNAc(b1-2)Man(a1-3)[Gal(b1-4)GlcNAc(b1-2)Man(a1-6)][Gal(b1-4)GlcNAc(b1-4)]Man(b1-4)GlcNAc(b1-4)[Fuc(a1-6)]GlcNAc
# In short: as §1
# [28] = target: Gal(b1-4)GlcNAc(b1-2)Man(a1-3)[GlcNAc(b1-4)][Gal(b1-4)GlcNAc(b1-2)Man(a1-6)]Man(b1-4)GlcNAc(b1-4)GlcNAc
# In short: as §1
# [29] = target: Gal(b1-4)GlcNAc(b1-2)Man(a1-6)Man(b1-4)GlcNAc(b1-4)GlcNAc
# In short: as §1
# [30] = target: Gal(b1-4)GlcNAc(b1-3)Gal(b1-4)GlcNAc(b1-3)Gal(b1-4)GlcNAc(b1-3)Gal(b1-4)GlcNAc(b1-3)Gal(b1-4)GlcNAc(b1-3)Gal(b1-4)GlcNAc(b1-2)Man(a1-3)[Gal(b1-4)GlcNAc(b1-3)Gal(b1-4)GlcNAc(b1-3)Gal(b1-4)GlcNAc(b1-3)Gal(b1-4)GlcNAc(b1-3)Gal(b1-4)GlcNAc(b1-3)Gal(b1-4)GlcNAc(b1-2)Man(a1-6)]Man(b1-4)GlcNAc(b1-4)GlcNAc
# In short: as §1
# [31] = target: Gal3S(b1-4)Glc
# In short: as §1
# [32] = target: Gal3S(b1-4)GlcNAc
# In short: as §1
# [33] = target: GalNAc(a1-3)GalNAc(b1-3)Gal(a1-4)Gal(b1-4)Glc
# In short: as §1
# [34] = target: GalNAc3S(b1-4)GlcNAc
# In short: as §1
# [35] = target: GlcNAc(a1-4)Gal(b1-4)GlcNAc
# In short: as §1
# [36] = target: GlcNAc(b1-2)[GlcNAc(b1-4)]Man(a1-3)[GlcNAc(b1-4)][GlcNAc(b1-2)[GlcNAc(b1-6)]Man(a1-6)]Man(b1-4)GlcNAc(b1-4)GlcNAc
# In short: as §1
# [37] = target: GlcNAc(b1-2)[GlcNAc(b1-4)]Man(a1-3)[GlcNAc(b1-4)][GlcNAc(b1-2)[GlcNAc(b1-6)]Man(a1-6)]Man(b1-4)GlcNAc(b1-4)[Fuc(a1-6)]GlcNAc
# In short: as §1
# [38] = target: GlcNAc(b1-3)Gal(b1-4)GlcNAc
# In short: as §1
# [39] = target: GlcNAc(b1-3)Gal(b1-4)GlcNAc(b1-3)Gal(b1-4)GlcNAc(b1-2)Man(a1-3)[GlcNAc(b1-3)Gal(b1-4)GlcNAc(b1-3)Gal(b1-4)GlcNAc(b1-2)Man(a1-6)]Man(b1-4)GlcNAc(b1-4)GlcNAc
# In short: as §1
# [40] = target: GlcNAc(b1-3)Gal(b1-4)GlcNAc(b1-3)GalNAc
# In short: as §1
# [41] = target: GlcNAc(b1-3)[GlcNAc(b1-4)][GlcNAc(b1-6)]GlcNAc
# In short: as §1
# [42] = target: GlcNAc(b1-3)[GlcNAc(b1-6)]GalNAc
# In short: as §1
# [43] = target: Neu5Ac(a2-3)Gal(b1-3)GlcNAc(b1-2)Man(a1-3)[GlcNAc(b1-4)][Neu5Ac(a2-3)Gal(b1-3)GlcNAc(b1-2)Man(a1-6)]Man(b1-4)GlcNAc(b1-4)GlcNAc
# In short: as §1
# [44] = target: Neu5Ac(a2-3)Gal(b1-4)GlcNAc(b1-2)Man
# In short: as §1
# [45] = target: Neu5Ac(a2-3)Gal(b1-4)GlcNAc(b1-2)Man(a1-3)[Neu5Ac(a2-3)Gal(b1-4)GlcNAc(b1-2)Man(a1-6)]Man(b1-4)GlcNAc(b1-4)[Fuc(a1-6)]GlcNAc
# In short: as §1
# [46] = target: Neu5Ac(a2-3)Gal(b1-4)GlcNAc(b1-3)Gal(b1-4)GlcNAc(b1-2)Man(a1-3)[Neu5Ac(a2-3)Gal(b1-4)GlcNAc(b1-3)Gal(b1-4)GlcNAc(b1-2)Man(a1-6)]Man(b1-4)GlcNAc(b1-4)GlcNAc
# In short: as §1
# [47] = target: Neu5Ac(a2-3)Gal(b1-4)GlcNAc(b1-6)[Gal(b1-3)]GalNAc
# In short: as §1
# [48] = target: Neu5Ac(a2-3)Gal(b1-4)GlcNAc(b1-6)[Neu5Ac(a2-3)Gal(b1-3)]GalNAc
# In short: as §1
# [49] = target: Neu5Ac(a2-3)Gal(b1-4)[Fuc(a1-3)]GlcNAc(b1-2)Man
# In short: as §1
# [50] = target: Neu5Ac(a2-3)GalNAc(b1-4)GlcNAc
# In short: as §1
# [51] = target: Neu5Ac(a2-6)GlcNAc(b1-4)GlcNAc(b1-4)GlcNAc
# In short: as §1
# [52] = target: Neu5Ac(a2-8)Neu5Ac(a2-8)Neu5Ac
# In short: as §1
# [53] = target: Neu5Ac9Ac(a2-3)Gal(b1-4)GlcNAc
# In short: as §1
binder,measurement,setting,value
GSL-I-B4 (Griffonia simplicifolia) (protein) NFWSDVEDSIIFQGDANTTAGTLQLCKTNQYGTPLQWSAGRALYSDPVQLWDNKTESVASFYTEFTFFLKITGNGPADGLAFFLAPPDSDVKDAGEYLGLFNKSTATQPSKNQVVAVEFDTWTNPNFPEPSYRHIGINVNSIVSVATKRWEDSDIFSGKIATARISYDGSAEILTVVLSYPDGSDYILSHSVDMRQNLPESVRVGISASTGNNQFLTVYILSWRFSSNLQSTSVKAAMEPEITRTVV,glycan array binding signal (z-score),[1],-0.132
same,glycan array binding signal (z-score),[2],-0.131
same,glycan array binding signal (z-score),[3],0.853
same,glycan array binding signal (z-score),[4],1.74
same,glycan array binding signal (z-score),[5],0.077
same,glycan array binding signal (z-score),[6],3.69
same,glycan array binding signal (z-score),[7],-0.12
same,glycan array binding signal (z-score),[8],-0.197
same,glycan array binding signal (z-score),[9],-0.155
same,glycan array binding signal (z-score),[10],5.94
same,glycan array binding signal (z-score),[11],1.98
same,glycan array binding signal (z-score),[12],1.88
same,glycan array binding signal (z-score),[13],2
same,glycan array binding signal (z-score),[14],7.78
same,glycan array binding signal (z-score),[15],6.03
same,glycan array binding signal (z-score),[16],1.71
same,glycan array binding signal (z-score),[17],5.37
same,glycan array binding signal (z-score),[18],1.52
same,glycan array binding signal (z-score),[19],13.8
same,glycan array binding signal (z-score),[20],-0.212
same,glycan array binding signal (z-score),[21],-0.155
same,glycan array binding signal (z-score),[22],-0.171
same,glycan array binding signal (z-score),[23],-0.138
same,glycan array binding signal (z-score),[24],-0.228
same,glycan array binding signal (z-score),[25],-0.187
same,glycan array binding signal (z-score),[26],-0.177
same,glycan array binding signal (z-score),[27],-0.172
same,glycan array binding signal (z-score),[28],-0.15
same,glycan array binding signal (z-score),[29],-0.205
same,glycan array binding signal (z-score),[30],-0.133
same,glycan array binding signal (z-score),[31],-0.151
same,glycan array binding signal (z-score),[32],-0.174
same,glycan array binding signal (z-score),[33],-0.156
same,glycan array binding signal (z-score),[34],-0.159
same,glycan array binding signal (z-score),[35],-0.12
same,glycan array binding signal (z-score),[36],-0.089
same,glycan array binding signal (z-score),[37],-0.062
same,glycan array binding signal (z-score),[38],-0.186
same,glycan array binding signal (z-score),[39],0.066
same,glycan array binding signal (z-score),[40],-0.208
same,glycan array binding signal (z-score),[41],-0.144
same,glycan array binding signal (z-score),[42],-0.161
same,glycan array binding signal (z-score),[43],-0.151
same,glycan array binding signal (z-score),[44],-0.197
same,glycan array binding signal (z-score),[45],-0.214
same,glycan array binding signal (z-score),[46],0.149
same,glycan array binding signal (z-score),[47],-0.23
same,glycan array binding signal (z-score),[48],-0.212
same,glycan array binding signal (z-score),[49],-0.187
same,glycan array binding signal (z-score),[50],-0.157
same,glycan array binding signal (z-score),[51],-0.169
same,glycan array binding signal (z-score),[52],-0.144
same,glycan array binding signal (z-score),[53],-0.134
